Assay results reported in PubChem BioAssay (Tox21).
Several values for one entry are separate records, joined by “and”; a condition that tells them apart may be missing. Identical values can stand only once. Records with an inconclusive call do not appear. Some structures have more than one record in an assay (separate samples or runs), and their calls can disagree. Activity calls are given as the source filed them. The call rests on the fitted dose curve; in most records, active means well fitted curve in the direction sought with a large enough effect in the repeat runs; inconclusive means weak or mixed curves; inactive means no such curve, though single readings can be large; an effect the other way counts as inactive or inconclusive.

Tests used:
[1] = A CellTox Green Cytotoxicity Assay to monitor cytotoxicity in HEK293 cells - 40 hour (AID 1224871); further: nearly all actives have a fitted effect of over 45% in size
Procedure, shortened: (§1)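 Fluorescence from a DNA-binding dye excluded by viable cells was measured repeatedly in the same HEK293 wells (600 cells/well) during continuous compound exposure at 37 C. Each assay gives one read point: 0, 8, 16, 24, 32 or 40 h.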

[2] = qHTS RealTime-Glo MT Cell Viability Assay in HepG2 cells - 8 hour (AID 1224873); further: nearly all actives have a fitted effect of over 55% in size
Procedure, shortened: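 HepG2 cells (600/well) mixed with RealTime-Glo MT reagent, settled 5 h at 37 C/5% CO2 before compound addition. Nonlytic NanoLuc luminescence from viable-cell prosubstrate reduction read repeatedly during 40 h treatment at 37 C.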

[3] = A CellTox Green Cytotoxicity Assay to monitor cytotoxicity in HEK293 cells - 24 hour (AID 1224875); further: series mostly up to about 77 µM; nearly all actives have a fitted effect of over 45% in size
Procedure, shortened: as §1

[4] = A CellTox Green Cytotoxicity Assay to monitor cytotoxicity in HepG2 cells - 16 hour (AID 1224876); further: nearly all actives have a fitted effect of over 45% in size
Procedure, shortened: (§2)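 Real-time cytotoxicity: fluorescence of a cell-impermeant cyanine dye binding DNA of dead HepG2 cells, measured repeatedly (0–40 h) during compound exposure at 37 C. Cells seeded 600/well with reagent, dosed after 5 h.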

[5] = qHTS RealTime-Glo MT Cell Viability Assay in HepG2 cells - 32 hour (AID 1224877); further: nearly all actives have a fitted effect of over 55% in size
Procedure, shortened: (§3)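 Real-time, nonlytic viability: 600 HepG2 cells/well mixed with NanoLuc enzyme plus prosubstrate; 5 h settle, compound (DMSO) added by pintool; luminescence monitored over 40 h at 37 C.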

[6] = A CellTox Green Cytotoxicity Assay to monitor cytotoxicity in HepG2 cells - 24 hour (AID 1224878); further: nearly all actives have a fitted effect of over 45% in size
Procedure, shortened: as §2

[7] = A CellTox Green Cytotoxicity Assay to monitor cytotoxicity in HepG2 cells - 40 hour (AID 1224879); further: nearly all actives have a fitted effect of over 40% in size; further: potency means the concentration at half of the fitted maximal effect
Procedure, shortened: as §2

[8] = A CellTox Green Cytotoxicity Assay to monitor cytotoxicity in HEK293 cells - 32 hour (AID 1224881); further: nearly all actives have a fitted effect of over 40% in size
Procedure, shortened: as §1

[9] = A CellTox Green Cytotoxicity Assay to monitor cytotoxicity in HepG2 cells - 0 hour (AID 1224882); further: nearly all actives have a fitted effect of over 35% in size
Procedure, shortened: as §2

[10] = A CellTox Green Cytotoxicity Assay to monitor cytotoxicity in HepG2 cells - 32 hour (AID 1224883); further: nearly all actives have a fitted effect of over 50% in size
Procedure, shortened: as §2

[11] = A CellTox Green Cytotoxicity Assay to monitor cytotoxicity in HEK293 cells - 8 hour (AID 1224884); further: nearly all actives have a fitted effect of over 35% in size
Procedure, shortened: as §1

[12] = qHTS RealTime-Glo MT Cell Viability Assay in HepG2 cells - 16 hour (AID 1224885); further: nearly all actives have a fitted effect of over 50% in size
Procedure, shortened: as §3

[13] = qHTS RealTime-Glo MT Cell Viability Assay in HEK293 cells - 8 hour (AID 1224887); further: top concentration of the series differs between compounds; nearly all actives have a fitted effect of over 50% in size
Procedure, shortened: (§4)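 Luminescence, which tracks viable cell number through reduction of the prosubstrate to a NanoLuc substrate, was read over continuous 37 C culture. Cells (600/well) were premixed with reagent and rested 5 h before 23 nL of compound in DMSO was pinned.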

[14] = A CellTox Green Cytotoxicity Assay to monitor cytotoxicity in HEK293 cells - 16 hour (AID 1224888); further: nearly all actives have a fitted effect of over 35% in size
Procedure, shortened: as §1

[15] = A CellTox Green Cytotoxicity Assay to monitor cytotoxicity in HepG2 cells - 8 hour (AID 1224890); further: nearly all actives have a fitted effect of over 45% in size
Procedure, shortened: as §2

[16] = qHTS RealTime-Glo MT Cell Viability Assay in HEK293 cells - 16 hour (AID 1224872); further: top concentration of the series differs between compounds; nearly all actives have a fitted effect of over 50% in size
Procedure, shortened: (§5)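 Cells + reagent dispensed (600 cells/well, HEK293) → 5 h at 37 C/5% CO2 → 23 nL compound in DMSO pinned → 40 h at 37 C → luminescence read at 0, 8, 16, 24, 32, 40 h.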

[17] = qHTS RealTime-Glo MT Cell Viability Assay in HEK293 cells - 40 hour (AID 1224874); settings: RealTime-Glo luminescence; max response: stronger effect = lower value; further: nearly all actives have a fitted effect of over 50% in size; further: potency means the concentration at half of the fitted maximal effect
Procedure, shortened: as §4

[18] = qHTS RealTime-Glo MT Cell Viability Assay in HEK293 cells - 0 hour (AID 1224880)
Procedure, shortened: as §4

[19] = qHTS RealTime-Glo MT Cell Viability Assay in HEK293 cells - 24 hour (AID 1224886); further: nearly all actives have a fitted effect of over 50% in size; further: potency means the concentration at half of the fitted maximal effect
Procedure, shortened: as §5

[20] = qHTS RealTime-Glo MT Cell Viability Assay in HepG2 cells - 0 hour (AID 1224889); further: nearly all actives have a fitted effect of over 50% in size
Procedure, shortened: as §3
On the % scale 0 is the no-effect control and ±100 the full control effect.

CCOC(=O)[C@]1(c2ccccc2)Oc2ccccc2[C@@H]1N
inactive: Potency [1] | Potency [2] | Potency [3] | Potency [4] | Potency [5] | Potency [6] | Potency [7] | Potency [8] | Potency [9] | Potency [10] | Potency [11] | Potency [12] | Potency [13] | Potency [14] | Potency [15]

CCOP(=S)(OCC)SCSCC
inactive: Potency [16] | Potency [2] | max response [17] 1.39% | Potency [3] | Potency [4] | Potency [5] | Potency [6] | Potency [7] | Potency [18] | Potency [8] | Potency [9] | Potency [10] | Potency [11] | Potency [12] | Potency [19] | Potency [13] | Potency [14] | Potency [15]

CCCCC(CC)COP(=O)(Oc1ccccc1)Oc1ccccc1 (stereo not given)
inactive: Potency [16] | Potency [2] | max response [17] -24.3% | Potency [3] | Potency [4] | Potency [5] | Potency [6] | Potency [7] | Potency [18] | Potency [8] | Potency [9] | Potency [10] | Potency [11] | Potency [12] | Potency [13] | Potency [14] | Potency [20] | Potency [15]

CC(c1ccc(O)cc1)(c1ccc(O)cc1)c1ccc(O)cc1
inactive: Potency [1] | Potency [2] | Potency [3] | Potency [4] | Potency [5] | Potency [6] | Potency [8] | Potency [9] | Potency [10] | Potency [11] | Potency [12] | Potency [15]

Cn1cc[n+](C)c1 (tested in a mixture with another compound)
inactive: Potency [16] | Potency [2] | max response [17] 6.73% | Potency [3] | Potency [4] | Potency [5] | Potency [6] | Potency [7] | Potency [18] | Potency [8] | Potency [9] | Potency [10] | Potency [11] | Potency [12] | Potency [19] | Potency [13] | Potency [14] | Potency [20] | Potency [15]

CC(C)O.CC(C)O.OCCN(CCO)CCO.OCCN(CCO)CCO.[Ti]
inactive: Potency [16] | Potency [2] | max response [17] 16.3% | Potency [3] | Potency [4] | Potency [5] | Potency [6] | Potency [7] | Potency [18] | Potency [8] | Potency [9] | Potency [10] | Potency [11] | Potency [12] | Potency [19] | Potency [13] | Potency [14] | Potency [20] | Potency [15]

BrCCCCBr
inactive: Potency [16] | Potency [2] | max response [17] 17.9% | Potency [3] | Potency [4] | Potency [5] | Potency [6] | Potency [7] | Potency [18] | Potency [8] | Potency [9] | Potency [10] | Potency [11] | Potency [12] | Potency [19] | Potency [13] | Potency [14] | Potency [20] | Potency [15]

CCn1cc[n+](C)c1
inactive: Potency [16] | Potency [2] | max response [17] 0.829% [middle of 11 runs] | Potency [3] | Potency [4] | Potency [5] | Potency [6] | Potency [18] | Potency [8] | Potency [9] | Potency [10] | Potency [11] | Potency [12] | Potency [13] | Potency [14] | Potency [20] | Potency [15]
active: Potency [17] 1.56 µM
inactive and 1.75 µM (active): Potency [19]
inactive and 55.5 µM (active): Potency [7]

NNC(=O)c1cccnc1
inactive: Potency [16] | Potency [2] | max response [17] 12.4% | Potency [3] | Potency [4] | Potency [5] | Potency [6] | Potency [7] | Potency [18] | Potency [8] | Potency [9] | Potency [10] | Potency [11] | Potency [12] | Potency [19] | Potency [13] | Potency [20] | Potency [15]

COC(C)(C)CCC[C@H](C)C/C=C/C(C)=C/C(=O)OC(C)C
inactive: Potency [16] | Potency [2] | max response [17] -3.6% | Potency [3] | Potency [4] | Potency [5] | Potency [6] | Potency [7] | Potency [18] | Potency [9] | Potency [10] | Potency [11] | Potency [12] | Potency [19] | Potency [20] | Potency [15]

CC(C)(CCl)C(=O)Cl
inactive: Potency [16] | Potency [2] | max response [17] 0.815% | Potency [3] | Potency [4] | Potency [5] | Potency [6] | Potency [7] | Potency [18] | Potency [8] | Potency [9] | Potency [10] | Potency [11] | Potency [12] | Potency [19] | Potency [13] | Potency [14] | Potency [20] | Potency [15]

CCCCOC(=O)c1ccccc1C(=O)OCc1ccccc1
inactive: Potency [1] | Potency [2] | Potency [3] | Potency [4] | Potency [5] | Potency [6] | Potency [7] | Potency [8] | Potency [9] | Potency [10] | Potency [11] | Potency [12] | Potency [14] | Potency [20] | Potency [15]

C/C=C/C=O
inactive: Potency [16] | Potency [2] | max response [17] 5.18% | Potency [3] | Potency [4] | Potency [5] | Potency [6] | Potency [7] | Potency [18] | Potency [8] | Potency [9] | Potency [10] | Potency [11] | Potency [12] | Potency [19] | Potency [13] | Potency [14] | Potency [20] | Potency [15]

O=C1C(=O)c2cccc3cccc1c23
inactive: Potency [1] | Potency [3] | Potency [4] | Potency [6] | Potency [7] | Potency [8] | Potency [9] | Potency [10] | Potency [11] | Potency [12] | Potency [14] | Potency [20] | Potency [15]
